The whole screen tested about 310,000 compounds, of which about 2,200 (0.71%) showed an effect of 50% or more. The effect is printed as a negative number. The entries come from a sample that favours strong results as a whole.
target: human ether-à-go-go-related gene (hERG) potassium channel (human, UniProt Q12809); assay: primary screen, population patch clamp on CHO cells stably expressing hERG; higher = less effect of the substance
Sequence (Q12809 whole entry, looked up): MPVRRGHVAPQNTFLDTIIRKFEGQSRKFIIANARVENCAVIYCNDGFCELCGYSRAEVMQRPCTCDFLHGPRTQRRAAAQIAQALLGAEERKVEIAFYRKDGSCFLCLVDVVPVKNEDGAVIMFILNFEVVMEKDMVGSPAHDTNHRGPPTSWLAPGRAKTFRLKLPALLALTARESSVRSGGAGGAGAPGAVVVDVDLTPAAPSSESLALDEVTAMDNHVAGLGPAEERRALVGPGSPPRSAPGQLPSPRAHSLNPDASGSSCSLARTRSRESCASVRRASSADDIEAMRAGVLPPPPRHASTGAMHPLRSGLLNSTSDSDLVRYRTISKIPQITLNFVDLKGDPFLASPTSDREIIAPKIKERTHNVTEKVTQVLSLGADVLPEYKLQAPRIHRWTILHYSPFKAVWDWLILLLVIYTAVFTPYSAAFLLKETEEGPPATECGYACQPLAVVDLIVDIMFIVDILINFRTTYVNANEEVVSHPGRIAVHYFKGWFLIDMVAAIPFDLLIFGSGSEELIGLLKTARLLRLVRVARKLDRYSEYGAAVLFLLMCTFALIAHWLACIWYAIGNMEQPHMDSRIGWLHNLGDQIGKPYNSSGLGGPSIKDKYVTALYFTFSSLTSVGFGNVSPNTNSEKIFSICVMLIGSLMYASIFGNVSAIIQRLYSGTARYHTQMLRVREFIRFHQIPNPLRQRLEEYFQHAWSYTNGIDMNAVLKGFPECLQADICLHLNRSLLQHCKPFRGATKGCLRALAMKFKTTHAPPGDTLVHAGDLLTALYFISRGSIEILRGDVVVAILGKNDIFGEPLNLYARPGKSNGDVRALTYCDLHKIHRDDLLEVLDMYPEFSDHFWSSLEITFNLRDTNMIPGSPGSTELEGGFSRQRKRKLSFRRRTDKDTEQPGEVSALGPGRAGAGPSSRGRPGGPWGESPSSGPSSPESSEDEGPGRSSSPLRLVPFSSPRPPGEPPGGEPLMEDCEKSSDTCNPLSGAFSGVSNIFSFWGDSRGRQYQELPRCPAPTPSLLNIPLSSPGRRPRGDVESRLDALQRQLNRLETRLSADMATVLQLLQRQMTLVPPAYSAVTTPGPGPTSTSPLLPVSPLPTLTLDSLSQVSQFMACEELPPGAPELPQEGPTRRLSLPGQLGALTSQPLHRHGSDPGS

Row | SMILES | hERG current change (%, negative = inhibition) at 1uM [%]
1 | O=C(Oc1ccc(N(C(=O)c2ccncc2)S(=O)(=O)c2cccs2)cc1)c1ccncc1 | 11.4
2 | Cc1ccc(CSc2ccc3nnc(-c4cccnc4)n3n2)cc1 | -70.6
3 | Cn1c(-[n+]2c(-c3ccccc3)cc(-c3ccccc3)cc2-c2ccccc2)nc2c([N+](=O)[O-])cccc21.[I-] | -6.1
4 | Cl.Nc1ccc2c(c1)OCCOCCOCCOCCOCCO2 | -12.2
5 | CCN(CC)S(=O)(=O)c1ccc(Cl)c(NC(=O)CSc2nnc(-c3cccs3)o2)c1 | 5.51
6 | CCC(=O)N1CCN(c2ccnc3cc(Cl)ccc23)CC1 | -25.7
7 | O=C(C1=NN[C@@H]2C(=O)N(c3cccc(F)c3)C(=O)[C@H]12)c1ccc2ccccc2n1 | 6.85
8 | Br.CCOC(=O)c1c(CSC(=N)N)n(-c2ccc(C)cc2)c2cc(Br)c(OC(C)=O)cc12 | -36.7
9 | CCCc1cc(C(=O)N2CCCC(N3CCN(c4ccc(F)cc4)CC3)C2)no1 (centres unmarked) | -74.1
10 | Cc1cc(Cn2nnc3ccccc32)c(O)c(C(C)(C)C)c1 | 23.6
11 | Cc1ccc2c(c1)CC1(CN2C)C(=O)NC(=O)N(C(C)C)C1=O (centres unmarked) | 19.3
12 | O=[N+]([O-])c1ccccc1/C=C/C=N/N1CCCCC1 | 13
13 | COc1ccc(CCN2CC(C(=O)N(C)Cc3ccccc3OC)CCC2=O)cc1 (centres unmarked) | 26.7
14 | COc1cc(C(=O)N/N=C/c2ccc(OC)c(CN3CCN(c4ccc(F)cc4)CC3)c2)ccc1O | -52.4
15 | Cl.OC(COc1ccc(Cl)cc1)CN1CCN(c2ccccc2)CC1 (centres unmarked) | 0.0675
16 | CCCN(CCC)CC(O)COc1ccc([N+](=O)[O-])cc1 (centres unmarked) | -81.4
17 | O=C(NC(c1ccccc1)c1ccccn1)c1cccc([N+](=O)[O-])c1 (centres unmarked) | 12.3
18 | CCCCn1c(N)c(N(CC(C)C)C(=O)c2cccc(S(=O)(=O)N3CCCCCC3)c2)c(=O)[nH]c1=O | 4.52
19 | OCCC1CN(Cc2cccn2-c2nccs2)CCN1C1CCCCC1 (centres unmarked) | -4.43
20 | CCc1ccc(CN2CCC(n3nccc3NC(=O)c3ccccc3C)CC2)cc1 | -85.1
21 | CSCC[C@H](NC(=O)c1ccc(Cl)c(S(=O)(=O)N2CCCC2)c1)c1nc2ccccc2[nH]1 | -1.71
22 | COc1ccc(NC(=O)/C=C/c2ccc(C)o2)cc1S(=O)(=O)N1CCOCC1 | 3.88

Row | SMILES | hERG current change (%, negative = inhibition) at 1uM [%]
23 | O=c1nc(-c2ccccc2)cc(C(F)(F)F)[nH]1 | 21.3
24 | Br.CCCCn1c(=N)n(CCOc2ccc(C)cc2)c2ccccc21 | -59.6
25 | COc1ccccc1NC(=O)CN1CCN(CC(=O)Nc2ccc(OC)c(OC)c2)CC1 | 12
26 | CC1CN(CCCOc2ccc([N+](=O)[O-])cc2)CC(C)O1.O=C(O)C(=O)O (centres unmarked) | -59.6
27 | Cc1c(CCC(=O)N2CCC[C@H]2C(=O)O)c(=O)oc2c(C)c3oc4c(c3cc12)CCCC4 | 21.1
28 | CCOC(=O)N1CCC(N2C(=O)c3ccccc3C2Nc2ccccc2C)CC1 (centres unmarked) | -8.54
29 | Cc1ccc(CSc2nc3ccccc3c(=O)n2CCCC(=O)NCc2ccco2)cc1 | 1.62
30 | O=S(=O)(c1ccccc1)N1CCN(C2CCN(Cc3ccccc3)CC2)CC1 | -64.1
31 | Cc1ccc(NP(=O)(Oc2ccccc2F)Oc2ccccc2F)cc1 | -1.69
32 | OCC1(Cc2ccccc2F)CCCN(CCc2ccccc2)C1 (centres unmarked) | -30.5
33 | CC1CCCCN1C(=O)C(Cc1ccccc1)N1C(=O)C2CCCCC2C1=O (centres unmarked) | 10.7
34 | COc1ccccc1CNS(=O)(=O)c1ccc(-n2cccn2)cc1 | 13.3
35 | CCN(CC)c1ccc(CNc2nc3ccccc3n2CCN2CCOCC2)cc1 | -76.1
36 | CC(CCc1ccc(O)cc1)NCCc1ccc(O)c(O)c1.Cl (centres unmarked) | 2.55
37 | CC(C)c1cc(C(=O)N2CCCC(N3CCN(c4ccc(F)cc4)CC3)C2)no1 (centres unmarked) | -36.4
38 | COc1c2c(cc3c1C(CC(O)Cc1ccccc1)N(C)CC3)OCO2 (centres unmarked) | -14
39 | COc1ccc(CCNc2c3ccccc3nc3ccccc23)cc1OC.Cl | -59.8
40 | c1cnc2ccc(C(c3nnnn3C3CCCCC3)N3CCN(C4CCCCC4)CC3)cc2c1 (centres unmarked) | -87
41 | O=C(NCCS(=O)(=O)NCc1ccccn1)c1ccccc1 | 8.81
42 | COc1ccc(CN2CCC(Oc3ccc(C(=O)NCc4ccccn4)cc3)CC2)c(F)c1 | 7.46
43 | Cc1ccc(N(C(=O)c2ccccn2)C2(C(=O)NC3CCCC3)CCCCC2)cc1 | 16.9
44 | Cc1cccc(CN2CCCC(C(=O)c3ccc(C(F)(F)F)cc3)C2)n1 (centres unmarked) | -40

Row | SMILES | hERG current change (%, negative = inhibition) at 1uM [%]
45 | Cc1ccc(C(=O)N/C(=C/c2ccc(-c3cccc([N+](=O)[O-])c3)o2)C(=O)NCCCN(C)C)cc1 | -73.3
46 | CSC1=N/C(=C\c2ccccc2Cl)C(=O)N1N(C)C | 1.86
47 | COC(=O)c1sc(C(C)(C)C)cc1CS(=O)(=O)c1ccc(Cl)cc1 | 23.7
48 | O=C(NCC(=O)N(c1ccccc1)C(C(=O)NCC1CCCO1)c1ccccc1)c1ccco1 (centres unmarked) | 13.9
49 | CC(NC(=O)C1CCC1)c1ccc2c(c1)OCO2 (centres unmarked) | -3.43
50 | CCOc1ccc(N(CC(=O)NCc2cccnc2)S(=O)(=O)c2ccc(F)cc2)cc1 | 7.16
51 | Cc1cc(NC(=O)c2ccccc2)n(-c2ccccc2)n1 | 12.1
52 | Cc1ccc(/C=C(\NC(=O)c2ccc(C)cc2)C(=O)NCCCn2ccnc2)cc1 | -87
53 | CC1CCN(CCc2nc3cc(NC(=O)COc4ccc([N+](=O)[O-])cc4)ccc3n2C)CC1 | -2.45
54 | CCCCOC(=O)c1ccc(NC(=O)/C=C/c2cccs2)cc1 | 1.76
55 | Cc1cc(C)c[n+](CC(=O)c2c(C)cc(C)c([N+](=O)[O-])c2C)c1.[Br-] | -52.7
56 | CC(=O)Nc1ccc(SC[C@H](Cc2ccccc2)N2CCN(CCc3ccccc3)CCC2=O)cc1 | 4.37
57 | OC(COc1cccc2ccccc12)CN1CCCC1 (centres unmarked) | -1.17
58 | O=c1cc2oc3cc(O)c(O)cc3c(-c3ccccc3[N+](=O)[O-])c-2cc1O | 8.61
59 | COc1ccc2[nH]c(C)c(C(=O)CN3CCN(C/C=C/c4ccccc4)CC3)c2c1 | 5.17
60 | Cc1ccc(C(=O)N/C(=C\c2cccs2)C(=O)NCc2ccncc2)cc1 | -38.5
61 | CCOc1cccc(NC(=O)C2CC(=O)N(C)C(=Nc3cccc(F)c3)S2)c1 (centres unmarked) | 9.17
62 | COc1ccc(C[C@H]2CN3C(=NC[C@@H]3C)N2CCNC(=O)CCC2CCCCC2)cc1 | -63.7
63 | CCCN1CCN(CC(=O)Nc2nc3ccccc3s2)CC1 | -17.9
64 | COc1ccc(N2CCN(C(=O)c3cccc(NC(=O)c4ccco4)c3)CC2)cc1 | -8.07
65 | Cn1c(Cn2nnc3ccccc32)nnc1SCC(=O)Nc1nccs1 | 10.6
66 | Cc1cc(-c2ccco2)n(CC(=O)NCCCc2ccccc2)n1 | 14.3

Row | SMILES | hERG current change (%, negative = inhibition) at 1uM [%]
67 | Clc1ccccc1OCCN1CCC(Cc2ccccc2)CC1.O=C(O)C(=O)O | 10.6
68 | Cn1cc(S(=O)(=O)N2CCC(C(N)=O)CC2)c(=O)n(C)c1=O | 11
69 | COc1ccccc1C(=O)Nc1ccnn1C1CCN(CCCc2ccccc2)CC1 | -88.1
70 | COc1cccc(CNC(=O)C2CCN(S(=O)(=O)c3ccc4c(c3)CCC(=O)N4)CC2)c1 | 17.5
71 | CCOc1ccc2nc(N3CCC(C(=O)N4CCN(c5ncccn5)CC4)CC3)sc2c1 | 4.83
72 | COCCN(CC1CCCN(C2Cc3ccccc3C2)C1)C(=O)CSC (centres unmarked) | 7.99
73 | CN1CCCN(CC(O)COCc2cccs2)CC1 (centres unmarked) | 5.43
74 | Cc1ccc(N2CCN(C(=S)Nc3ccc(Cl)cc3)CC2)cc1 | 13.4
75 | CNC(=O)c1[nH]cnc1C(=O)N[C@@H](CCCCNC(=O)OC(C)(C)C)C(=O)OC(C)(C)C | 13.6
76 | COc1cc(SC)ccc1C(=O)N1CCc2ccccc21 | 13.9
77 | O=C(CN1CCN(Cc2ccccc2)CC1)N/N=C/C=C/c1ccccc1[N+](=O)[O-] | -32.1
78 | CCN(CC)CCCNC(=O)c1nn(-c2ccc(OC)cc2OC)c(=O)c2ccccc12 | 8.97
79 | CC(C)(C)c1ccc(-n2ncc3c2CCCC3NC(=O)c2csnn2)cc1 (centres unmarked) | 9.11
80 | COc1cccc(OCC(O)CN2CCC(C)CC2)c1.Cl (centres unmarked) | 3.42
81 | COc1ccc(CCNC(=O)C2(C)CCC(=O)N2Cc2ccc(F)cc2Cl)cc1OC (centres unmarked) | 16.2
82 | CCOC(=O)c1nc2cc3n(c(C)c-2c1C)C(C)C(CC)=C3C.Cl (centres unmarked) | -39.5
83 | CCCC(O)(CCN1CCOCC1)c1ccc(Br)cc1.Cl (centres unmarked) | 7.3
84 | Cc1c(NC(=O)c2ccc(Cl)s2)c(=O)n(-c2ccccc2)n1C | 8.57
85 | COc1ccc(/C=C2\Oc3cc(OC(=O)N4CCOCC4)ccc3C2=O)cc1 | 3.7
86 | CCOC(=O)C1(CCc2ccccc2)CCN(Cc2cccc3nccnc23)CC1 | -19.3

Source: publication PMC4336329 (PLoS ONE, 2015)
